Assay results published in PubChem BioAssay AID1159580 (chemical genetic matrix, 2015).
Where “and” joins values, the source holds several entries; their conditions need not be identical. Identical values can stand only once. Out of some 5,500 compounds screened, about 2,000 (36%) were called active. About 18% were inconclusive and are not listed. No stated cut-off is given here; in the data, active means normalized growth mostly below about 0.91 (no sharp cut-off); inconclusive means no clear call, values can overlap the other calls; inactive means mostly above about 0.92. Some of the results follow.

Experiment: chemical genetic growth profiling, strain panel (AID 1159580);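 further: tested at 20 µM; growth read once vehicle control cultures reached saturation at 30 °C; 1 = growth at the plate median or of vehicle wells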
Settings: S. cerevisiae deletion strains, growth OD

Measured: normalized growth

O=C(O)C1CC([C@@H]2CCCCN2)CN2CCCCC12 (some centres not stated)
inactive: locus YAL021C, strain ccr4, stronger effect = lower value 1.02 | locus YAL026C, strain drs2, stronger effect = lower value 0.967 | locus YAL030W, strain snc1, stronger effect = lower value 0.972 | locus YBL061C, strain skt5, stronger effect = lower value 0.985 | locus YBR009C, strain hhf1, stronger effect = lower value 0.924 | locus YBR021W, strain FUR4, stronger effect = lower value 1.08 | locus YBR023C, strain chs3, stronger effect = lower value 1.01 | locus YBR171W, strain sec66, stronger effect = lower value 0.974 | locus YBR229C, strain ROT2, stronger effect = lower value 1.01 | locus YBR231C, strain swc5, stronger effect = lower value 0.981 | locus YBR279W, strain paf1, stronger effect = lower value 0.995 | locus YCL011C, strain gbp2, stronger effect = lower value 0.953 | locus YCL016C, strain dcc1, stronger effect = lower value 0.989 | locus YCL029C, strain bik1, stronger effect = lower value 0.969 | locus YCL061C, strain MRC1, stronger effect = lower value 0.983 | locus YCL069W, strain vba3, stronger effect = lower value 0.969 | locus YCR088W, strain abp1, stronger effect = lower value 0.987 | locus YDL005C, strain med2, stronger effect = lower value 0.972 | locus YDL035C, strain GPR1, stronger effect = lower value 1.01 | locus YDL040C, strain nat1, stronger effect = lower value 0.981 | locus YDL074C, strain BRE1, stronger effect = lower value 1.04 | locus YDL101C, strain DUN1, stronger effect = lower value 1.03 | locus YDL134C, strain PPH21, stronger effect = lower value 1.1 | locus YDL185W, strain tfp1, stronger effect = lower value 0.968 | locus YDL192W, strain arf1, stronger effect = lower value 0.967 | locus YDR001C, strain nth1, stronger effect = lower value 0.97 | locus YDR069C, strain doa4, stronger effect = lower value 0.97 | locus YDR101C, strain arx1, stronger effect = lower value 0.984 | locus YDR137W, strain rgp1, stronger effect = lower value 0.978 | locus YDR159W, strain sac3, stronger effect = lower value 0.958 | locus YDR162C, strain NBP2, stronger effect = lower value 1.08 | locus YDR195W, strain ref2 0.924 | locus YDR297W, strain sur2, stronger effect = lower value 0.984 | locus YDR318W, strain mcm21, stronger effect = lower value 0.98 | locus YDR334W, strain swr1, stronger effect = lower value 0.963 | locus YDR335W, strain msn5, stronger effect = lower value 0.983 | locus YDR388W, stronger effect = lower value 0.986 | locus YDR392W, strain spt3, stronger effect = lower value 0.902 | locus YDR502C, strain sam2, stronger effect = lower value 0.993 | locus YEL003W, strain gim4, stronger effect = lower value 0.98 | locus YEL037C, strain rad23, stronger effect = lower value 0.987 | locus YEL061C, strain CIN8 (second series), stronger effect = lower value 0.97 | locus YEL061C, strain CIN8, stronger effect = lower value 1.01 | locus YER015W, strain faa2, stronger effect = lower value 0.997 | locus YER016W, strain bim1, stronger effect = lower value 0.993 | locus YER110C, stronger effect = lower value 0.992 | locus YER111C, strain swi4, stronger effect = lower value 0.965 | locus YER155C, strain BEM2 (second series), stronger effect = lower value 0.968 | locus YER155C, strain BEM2, stronger effect = lower value 1.01 | locus YER167W, strain BCK2, stronger effect = lower value 1.02 | locus YFR010W, strain ubp6, stronger effect = lower value 0.969 | locus YGL078C, strain dbp3, stronger effect = lower value 0.993 | locus YGL086W, strain mad1, stronger effect = lower value 1.03 | locus YGL167C, strain pmr1, stronger effect = lower value 0.957 | locus YGL173C, strain kem1, stronger effect = lower value 0.979 | locus YGL227W, strain vid30, stronger effect = lower value 0.959 | locus YGL240W, strain doc1, stronger effect = lower value 0.959 | locus YGL248W, strain PDE1, stronger effect = lower value 1.04 | locus YGL253W, strain hxk2, stronger effect = lower value 0.999 | locus YGR078C, strain PAC10, stronger effect = lower value 1.06 | locus YGR135W, strain pre9, stronger effect = lower value 0.979 | locus YGR229C, strain SMI1, stronger effect = lower value 1.08 | locus YGR252W, strain gcn5, stronger effect = lower value 1.05 | locus YHR013C, strain ard1, stronger effect = lower value 0.93 | locus YHR027C, strain rpn1, stronger effect = lower value 0.971 | locus YHR030C, strain SLT2, stronger effect = lower value 0.997 and 0.989 | locus YHR079C, strain IRE1 (second series), stronger effect = lower value 0.998 | locus YHR079C, strain IRE1, stronger effect = lower value 0.998 | locus YHR094C, strain hxt1, stronger effect = lower value 0.978 | locus YHR129C, strain ARP1, stronger effect = lower value 1.01 | locus YHR142W, strain chs7, stronger effect = lower value 1.01 | locus YHR200W, strain rpn10, stronger effect = lower value 0.968 | locus YIL066C, strain RNR3, stronger effect = lower value 1.05 | locus YIL073C, strain SPO22, stronger effect = lower value 0.984 | locus YIL125W, strain kgd1, stronger effect = lower value 0.993 | locus YIR030C, strain dcg1, stronger effect = lower value 0.985 | locus YJL092W, strain hpr5, stronger effect = lower value 0.976 | locus YJL095W, strain BCK1 (second series), stronger effect = lower value 1 | locus YJL095W, strain BCK1, stronger effect = lower value 1.08 and 1.04 | locus YJL115W, strain asf1, stronger effect = lower value 0.978 | locus YJL129C, strain trk1, stronger effect = lower value 0.973 | locus YJL134W, strain LCB3, stronger effect = lower value 1 | locus YJL154C, strain vps35, stronger effect = lower value 0.986 | locus YJL164C, strain tpk1, stronger effect = lower value 0.997 | locus YJL166W, strain qcr8, stronger effect = lower value 0.995 | locus YJL168C, strain set2, stronger effect = lower value 0.986 | locus YJL187C, strain SWE1 (second series), stronger effect = lower value 1.04 | locus YJL187C, strain SWE1, stronger effect = lower value 0.976 | locus YJR043C, strain POL32, stronger effect = lower value 1.04 | locus YJR066W, strain TOR1, stronger effect = lower value 0.941 | locus YJR075W, strain HOC1, stronger effect = lower value 1.03 | locus YKL009W, strain mrt4, stronger effect = lower value 0.968 | locus YKL068W, stronger effect = lower value 0.99 | locus YKL085W, strain MDH1 (second series), stronger effect = lower value 1.01 | locus YKL085W, strain MDH1, stronger effect = lower value 1.01 | locus YKL160W, strain elf1, stronger effect = lower value 1.01 | locus YKR001C, strain vps1, stronger effect = lower value 1.02 | locus YKR026C, strain gcn3, stronger effect = lower value 0.973 | locus YKR091W, strain srl3, stronger effect = lower value 0.956 | locus YLL001W, strain dnm1, stronger effect = lower value 1.01 | locus YLL026W, stronger effect = lower value 0.999 | locus YLL041C, strain sdh2, stronger effect = lower value 0.997 | locus YLR027C, strain aat2, stronger effect = lower value 0.972 | locus YLR039C, strain RIC1, stronger effect = lower value 1.01 | locus YLR058C, strain SHM2, stronger effect = lower value 1.02 | locus YLR102C, strain apc9, stronger effect = lower value 0.998 | locus YLR113W, strain HOG1, stronger effect = lower value 1.02 | locus YLR221C, strain rsa3, stronger effect = lower value 0.993 | locus YLR258W, strain gsy2, stronger effect = lower value 0.982 | locus YLR262C, strain YPT6 (second series), stronger effect = lower value 0.978 | locus YLR262C, strain YPT6, stronger effect = lower value 1.04 | locus YLR268W, strain sec22, stronger effect = lower value 1.02 | locus YLR320W, strain mms22, stronger effect = lower value 0.984 | locus YLR330W, strain CHS5, stronger effect = lower value 1 | locus YLR342W, strain FKS1 (second series), stronger effect = lower value 1.07 | locus YLR342W, strain FKS1, stronger effect = lower value 0.958 | locus YLR357W, strain rsc2, stronger effect = lower value 0.963 | locus YLR370C, strain arc18, stronger effect = lower value 0.957 | locus YLR371W, strain rom2, stronger effect = lower value 0.945 | locus YLR384C, strain iki3, stronger effect = lower value 0.988 | locus YLR418C, strain cdc73, stronger effect = lower value 1.01 | locus YML016C, strain PPZ1, stronger effect = lower value 1.02 | locus YML032C, strain rad52, stronger effect = lower value 0.986 | locus YML120C, strain ndi1, stronger effect = lower value 0.991 | locus YML124C, strain tub3, stronger effect = lower value 0.978 | locus YMR058W, strain fet3, stronger effect = lower value 0.968 | locus YMR078C, strain ctf18, stronger effect = lower value 0.963 | locus YMR125W, strain sto1, stronger effect = lower value 0.917 | locus YMR129W, stronger effect = lower value 0.96 | locus YMR205C, strain PFK2, stronger effect = lower value 0.931 | locus YMR223W, strain ubp8, stronger effect = lower value 0.981 | locus YMR231W, strain pep5, stronger effect = lower value 0.967 | locus YMR307W, strain GAS1, stronger effect = lower value 1.13 | locus YNL067W, strain RPL9B, stronger effect = lower value 1.05 | locus YNL071W, strain lat1, stronger effect = lower value 0.987 | locus YNL153C, strain GIM3, stronger effect = lower value 1.07 | locus YNL183C, strain NPR1, stronger effect = lower value 0.97 | locus YNL209W, strain ssb2, stronger effect = lower value 0.965 | locus YNL233W, strain BNI4, stronger effect = lower value 1.06 | locus YNL248C, strain rpa49, stronger effect = lower value 1.01 | locus YNL250W, strain rad50, stronger effect = lower value 0.983 | locus YNL271C, strain bni1, stronger effect = lower value 0.968 | locus YNL298W, strain CLA4, stronger effect = lower value 0.972 | locus YNL307C, strain MCK1, stronger effect = lower value 0.999 | locus YNL322C, strain KRE1 (second series), stronger effect = lower value 0.971 | locus YNL322C, strain KRE1, stronger effect = lower value 1.01 | locus YNR049C, strain mso1, stronger effect = lower value 0.978 | locus YNR052C, strain pop2, stronger effect = lower value 0.975 | locus YOL006C, strain TOP1, stronger effect = lower value 1.08 | locus YOL012C, strain htz1 0.943 | locus YOL147C, strain pex11, stronger effect = lower value 0.995 | locus YOR001W, strain rrp6, stronger effect = lower value 1.03 | locus YOR061W, strain CKA2, stronger effect = lower value 1.01 | locus YOR069W, strain VPS5, stronger effect = lower value 1 | locus YOR070C, strain gyp1, stronger effect = lower value 0.999 | locus YOR080W, strain dia2, stronger effect = lower value 0.973 | locus YOR083W, strain WHI5, stronger effect = lower value 1.02 | locus YOR106W, strain vam3, stronger effect = lower value 1 | locus YOR136W, strain idh2, stronger effect = lower value 1.01 | locus YOR144C, strain elg1, stronger effect = lower value 0.996 | locus YOR184W, strain ser1, stronger effect = lower value 1.01 | locus YOR231W, strain MKK1, stronger effect = lower value 0.98 | locus YOR265W, strain rbl2, stronger effect = lower value 0.946 | locus YOR270C, strain vph1, stronger effect = lower value 0.989 | locus YOR290C, strain snf2, stronger effect = lower value 0.917 | locus YOR316C, strain cot1, stronger effect = lower value 0.971 | locus YPL051W, strain arl3, stronger effect = lower value 1.01 | locus YPL055C, strain LGE1, stronger effect = lower value 1.06 | locus YPL078C, strain atp4, stronger effect = lower value 0.988 | locus YPL106C, strain sse1, stronger effect = lower value 0.959 | locus YPL240C, strain hsp82, stronger effect = lower value 0.977 | locus YPL256C, strain CLN2, stronger effect = lower value 1.01 | locus YPR119W, strain clb2, stronger effect = lower value 0.987 | locus YPR141C, strain kar3, stronger effect = lower value 0.983 | locus YPR163C, strain tif3, stronger effect = lower value 0.989 | locus YPR167C, strain met16, stronger effect = lower value 0.975 | strain wtn01, stronger effect = lower value 0.989
